Compound activity: PubChem, several laboratories
Rv3671c inh: inhibitors of M. tuberculosis serine protease Rv3671c; P9WHR9; inhibition, % at 5.96 µM; hit rate 0.048% among 320,000; in the data active means inhibition above about 38%;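 further: extracellular domain of Rv3671c used as enzyme; 0% = enzyme with DMSO and 100% = no enzyme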
Target sequence (P9WHR9 whole entry, looked up, the tested form may be a part): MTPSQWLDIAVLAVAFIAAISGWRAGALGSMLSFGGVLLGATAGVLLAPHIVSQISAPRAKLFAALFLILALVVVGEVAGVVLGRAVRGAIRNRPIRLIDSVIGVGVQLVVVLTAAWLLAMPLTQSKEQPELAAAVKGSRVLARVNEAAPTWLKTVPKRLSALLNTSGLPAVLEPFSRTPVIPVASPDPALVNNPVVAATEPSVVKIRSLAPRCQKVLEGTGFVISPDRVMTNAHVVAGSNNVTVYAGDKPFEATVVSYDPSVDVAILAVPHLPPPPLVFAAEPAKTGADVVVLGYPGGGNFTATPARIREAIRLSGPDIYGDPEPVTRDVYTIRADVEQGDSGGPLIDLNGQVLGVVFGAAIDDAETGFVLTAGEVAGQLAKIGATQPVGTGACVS
GDH-TPI counter-1: GDH-TPI coupled enzyme inhibition counter-screen | GDH-TPI coupled enzyme counterscreen, NADH absorbance | inhibition, % at 4.8 µM | hit rate 1.2% among 360,000; in the data active means inhibition above about 30%;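 further: 0% = DMSO wells and 100% = wells lacking the enzyme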
Mtb UGM inh: Mtb UDP-galactopyranose mutase inhibition | P9WIQ1 | purified UGM, fluorescence polarization probe displacement | inhibition, % at 10 µM | hit rate 0.06% among 320,000 | AID 504406; in the data active means inhibition above about 10%, passing the limit was not always enough; inconclusive means no clear call, values can overlap the other calls
Mtb FBA inh: inhibits M. tuberculosis FBA enzyme | purified M. tuberculosis FBA, fluorescence read-out | inhibition, % at 1 µM | hit rate 2.3% among 360,000 | AID 588726 | P9WQA3;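 further: 0% = vehicle and 100% = reference inhibitor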
RecA intein inh: Mtb RecA intein splicing inhibition. hit rate 0.75% among 290,000. inhibition, % (no concentration beside the values). P9WHJ3. cell-free RecA intein splicing, fluorescence. AID 2221; in the data active means inhibition above about 30%; inconclusive means no clear call, values can overlap the other calls;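 further: 0% = vehicle wells and 100% = reference inhibitor control wells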
Mtb bLac sens: beta-lactam sensitization of Mtb H37Rv; M. tuberculosis H37Rv growth with meropenem, percent inhibition; inhibition, % at 25 µM; hit rate 0.27% among 330,000; call rule not given here;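 further: growth measured after seven days incubation then overnight dye step; 0% = bacteria only wells and 100% = bacteria with antibiotic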
Mtb FBA inh conf: confirmation of M. tuberculosis fructose-bisphosphate aldolase inhibitors | AID 651616 | inhibition, % at 1 µM | shares compounds with Mtb FBA inh | purified M. tuberculosis FBA, fluorescence read-out | hit rate 78% among 5,600;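 further: 0% = vehicle wells and 100% = reference inhibitor wells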
GDH-TPI counter-2: inhibits GDH-TPI coupling enzymes, flagging Mtb FBA hits; shares compounds with Mtb FBA inh; GDH-TPI coupled enzyme counterscreen, fluorescence; inhibition, % at 1 µM; hit rate 81% among 5,600; in the data active means inhibition above about 10%
* hit, by the source's call; i = inactive; ? = inconclusive; / = no result shown; + = active, no number. In the library only some 4% were active in any assay of this set; here they are far more common. Unless noted, no stated cut-off is given here; in the data, active means inhibition above about 27%; inactive means the rest.

SMILES	Rv3671c inh	GDH-TPI counter-1	Mtb UGM inh	Mtb FBA inh	RecA intein inh	Mtb bLac sens	Mtb FBA inh conf	GDH-TPI counter-2
Cc1c(O[C@@H]2O[C@H](CO)[C@@H](O)[C@H](O)[C@H]2O)ccc2c1oc(=O)c1ccccc12	/	14	-1	88*	0	24	62*	52*
O=S(=O)(Nc1cccc(-c2cn3ccsc3n2)c1)c1ccc(F)cc1	-16	-5	0	1	4	-2	/	/
N=c1c(C(=O)NCc2ccc(F)cc2)cc2c(=O)n3ccccc3nc2n1Cc1cccnc1	2	11	3	102*	i	-2	152*	116*
O=C(NC1CCCCC1)c1ccc2ccccc2c1	/	2	/	0	/	/	/	/
CC(C)=CCCC(C)CN1CCC(n2nccc2NC(=O)c2cccnc2)CC1 (configuration not stated)	-4	2	2	3	-4	-10	/	/
COc1ccc2cc(C(=O)C3CCCN(C(=O)c4cnn(C(C)C)c4)C3)ccc2c1 (configuration not stated)	1	14	-1	105*	2	6	50*	39*
O=C(CCS(=O)(=O)c1ccccc1)Nc1ccc2c(c1)C(=O)NC2=O	-7	1	-1	50*	-2	-4	+	+
O=C(CNS(=O)(=O)c1ccc(F)cc1)Nc1ccccc1	1	6	-1	0	-1	0	/	/
CCS/C(N)=N/N=C/c1cc(C)ccc1O	-3	23	-7	2	-2	100	/	/
CCCCC(c1nnnn1CCOC)N1CCN(CC)CC1 (configuration not stated)	-5	9	4	38*	/	1	91*	62*
O=C(NCCN1CCOCC1)c1ccc2c(c1)N(Cc1ccccc1)C(=O)CS2	-2	-8	1	-7	1	1	/	/
C=CCn1c2ccccc2c2nnc(SC(CC)C(=O)Nc3sc4c(c3C#N)CCCC4)nc21 (configuration not stated)	-3	8	1	0	0	6	/	/
CC1CCCN(Cc2c(O)ccc3c(=O)c(-c4nc5ccccc5s4)c(N)oc23)C1 (configuration not stated)	-7	39*	0	33*	0	100	136*	84*
CC(=O)c1ccc(N2CCN(S(=O)(=O)c3c(C(=O)N4CCCCC4)c(C)n(C)c3C)CC2)cc1	6	24	-2	3	1	-2	/	/
O=C(c1ccc2c3c(cccc13)CC2)C1CCCN(CC2CC2)C1 (configuration not stated)	3	8	0	33*	-16	-6	6	-2
CCCc1cc(=O)[nH]c(SCC(=O)C(C)(C)C)n1	-2	-12	1	0	-3	5	/	/
COC(=O)c1[nH]c2ccccc2c1Sc1ccccc1	/	13	0	77*	1	-4	95*	73*
Cc1ccc(-c2nnc(Cc3ccc(Cl)cc3)o2)cc1	-8	-1	-2	-1	3	4	/	/
CCCCOC(=O)Nc1ccc2c(C)cc(=O)oc2c1	-6	17	-2	84*	0	-9	7	2
C=CCNC(=O)/C(C#N)=C/c1c(N2CCN(c3ccc(OC)cc3)CC2)nc2c(C)cccn2c1=O	-1	15	1	46*	0	0	174*	158*
CCc1ccc(NC(=O)COc2ccc(F)cc2C(=O)c2cnn(-c3ccccc3)c2)cc1	-13	1	-1	0	0	2	/	/
Cc1cccc(N2CCN(C(=O)C3COc4ccccc4O3)CC2)c1C (configuration not stated)	1	0	3	-2	0	6	/	/
Cc1ccc(NC(=S)Nc2cccc3ccccc23)cc1F	-3	8	-1	47*	5	53	+	168*
O=C(CCC(=O)N/N=C/c1ccco1)N/N=C/c1ccco1	3	4	1	29*	0	-7	76*	64*
Cc1ccc(-c2nc3ccccn3c2Nc2ccccc2)o1	-2	8	2	108*	-2	-2	138*	127*
SMILES	Rv3671c inh	GDH-TPI counter-1	Mtb UGM inh	Mtb FBA inh	RecA intein inh	Mtb bLac sens	Mtb FBA inh conf	GDH-TPI counter-2
Cc1ccnc(NC(=O)CCC(=O)c2cccs2)c1	-8	2	1	-1	1	-9	/	/
CC(=O)C1(O)CCC2C3CC(C)C4=CC(=O)C=CC4(C)C3(F)C(O)CC21C (configuration not stated)	/	7	/	1	/	/	/	/
Cc1cc(C)cc(NC(=O)CSc2nc3ccccc3nc2N2CCCC2)c1	1	5	2	-1	2	-1	/	/
CN(CCC#N)C(=O)COC(=O)C1c2ccccc2Oc2ccccc21	0	-6	-1	3	-2	0	/	/
COCc1nnc(NC(=O)c2ccccc2Oc2ccccc2)s1	6	8	-1	73*	2	-2	158*	119*
N#Cc1nc(-c2ccco2)oc1N1CCOCC1	8	10	-10	82*	-6	-4	198*	160*
CCOc1ccc(/C=C2\CCC(C3CCCC3)C2=O)cc1 (configuration not stated)	-5	1	-1	2	6	1	/	/
COc1ccc(N2CCN(c3oc(-c4ccccc4OC)nc3C#N)CC2)cc1	0	3	-2	6	/	47	/	/
CCc1c(C)nc(N2CCN(Cc3ccc4c(c3)OCO4)CC2)[nH]c1=O	-3	6	-2	5	1	4	/	/
O=C(Nc1c(-c2ccccc2)nc2ccccn12)c1ccco1	-8	17	2	-2	-1	-13	/	/
COc1ccccc1NC(=O)CCc1nc2sc3c(c2c(=O)[nH]1)CCCC3	-14	1	0	-4	0	0	/	/
CCCn1c(N)c(N(CCOC)C(=O)COC(=O)c2ccccc2NCCO)c(=O)[nH]c1=O	-6	1	5	90*	-5	-7	122*	103*
CO/N=C(/CS(=O)Cc1ccccc1Cl)c1ccc(Cl)cc1Cl (configuration not stated)	-2	3	3	2	5	-10	/	/
Fc1cccc2sc(Nc3nc4cc5c(cc4s3)OCCO5)nc12	11	16	1	39*	0	77	-5	-5
NC(=O)COC(=O)[C@@H]1CC(O)CN1S(=O)(=O)c1ccc2c(c1)OCCO2 (some centres not stated)	-2	11	-2	7	1	3	/	/
CCn1c(SCC(=O)Nc2nnc(C)s2)nnc1C(C)NC(=O)c1ccccc1F (configuration not stated)	-2	-12	1	-1	0	-11	/	/
COC(=O)Nc1nnc(-c2ccc(OC)cc2)s1	-1	16	-1	43*	/	6	58*	56*
Cc1cccc2c(=O)n3c(cc12)-c1[nH]c2ccccc2c1CC3	/	9	/	83*	/	/	168*	110*
O=C(COc1ccc2oc(-c3ccccc3)cc(=O)c2c1)NCc1ccco1	-5	6	2	30*	-3	1	90*	69*
Cc1ccc(-c2ccc(C(=O)NCc3ccccc3)o2)c2ccccc12	-17	11	2	61*	3	7	120*	74*
